Measured values published in PubChem BioAssay AID2417 (National Center for Advancing Translational Sciences (NCATS), 2010).
The whole screen tested about 140,000 compounds, of which about 4,300 (3.1%) were called active. Inconclusive results (about 21%) are left out. Shown is part of a subset that was picked to be rich in actives. A number with no mark means an inactive call.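 The calls were made as follows: active = readout at or below -70, meaning at least 70% loss of cells showing the perinucleolar compartment, a nuclear body marking cancer cells; inconclusive = readout between -30 and a set limit; inactive = the rest.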

experiment: High Content Assay for Compounds that inhibit the Assembly of the Perinucleolar Compartment; settings: PC3M PTB-GFP, PNC prevalence imaging, 16 h; at 10 µM; stronger effect = lower value
Excerpt: High Content Assay for Compounds that inhibit the Assembly of the Perinucleolar Compartment NIH Chemical Genomics Center [NCGC] NIH Molecular Libraries Probe Centers Network [MLPCN] MLPCN Grant: MH082371-01A2 Assay Submitter (PI): Sui Huang, Northwestern University, Feinberg School of Medicine, Cell and Molecular Biology, Chicago, Illinois. The perinucleolar compartment (PNC) is a non-membrane-bound nuclear subdomain that is associated with but structurally distinct from the nucleolus. The PNC is a heritable trait, in which the number of PNCs per cell in daughter cells often mimics that of their mother cells. The PNC is heterogeneous in shape, is stable through interphase, disassembles during mitosis, and reassembles in early G1. The PNC is concentrated with newly synthesized RNA polymerase III (pol III) RNAs (MRP RNA, RNAse P H1 RNA, hY RNAs[hY1, 2, 5], Alu RNA, and SRP [7SL] RNA) and RNA binding proteins (nucleolin, PTB, CUG-BP, KSRP, Raver1, Raver2, and Rod). […] Extensive in vitro studies have shown that the PNC is unique to tumor cells and preferentially forms in tumor cells derived from solid tissues. Examination of cancer cell lines from various origins and malignant capacities has shown that PNC prevalence correlates with the malignancy of tumors and has the potential to be developed as a pan-cancer prognostic marker. […] Although the PNC is associated with a DNA locus and a handful of components have been identified, much remains to be investigated regarding the structure and function of the PNC and its mechanistic link to cancer. We have previously shown that PNC prevalence reduction is a valid strategy to identify compounds that can be used to study the structure and function of the PNC. It is necessary, however, to create a screening platform that is able to test a large number of compounds in an automated fashion. Here we report the development and robustness of an automated whole-cell phenotypic image-based screening assay that is capable of identifying such compounds.
PNC High Content Imaging Assay Procedure: 1. Cells at a density of 75-90% confluency in T175 flasks were harvested using 7 ml TrypLE Express cell dissociation reagent. After dissociation (5 minutes room temperature incubation) 10 ml of complete media was added to the TrypLE/cell suspension. The liquid was transferred to a 50 ml Conical tube and cells were pelleted at 1000 RPM for 5 min. Supernatant was removed and cells were resuspended to a final density of 150-200 cells/ul in complete media. 2. Cells were plated in 5 ul volume (750-1000 cells/well) into 1536 well Black uclear Aurora Low Base plates and allowed to recover and adhere at 37 C in a humidified 5% CO2 incubator for 4 hours. 3. After 4 hour incubation, compound libraries (23 nl of […] in columns 5-48) were transferred to the plates in duplicate using a 1536 well pintool. Camptothecin positive control (59 uM final) was added to column 2 and 1:3 dilutions of camptothecin was added to column 3. DMSO negative controls were present in columns 1 and 4. 4. After a 16 hour incubation in the 37 C incubator, cells were fixed by the addition of 4 ul of 6% EM grade paraformaldehyde (containing 0.1% triton X 100) directly to the cells. The plates were incubated at room temperature for 20 minutes. The liquid was removed using a 32 channel Kalypsys aspirator and the fixed cells were washed twice with 5 ul PBS followed by a final addition of 5 ul PBS containing 1 ug/ml Hoechst 33342. 5. Fixed plates were sealed and sotred at 4C until imaged. 6. Plates were imaged on an InCell 1000 automated microscope using a 20 x objective, a standard FITC filter set, no camera binning, and an exposure time of ~100-150 msec/well. 7. Data analysis. PNC prevalence was determined using the Multitarget analysis module from InCell Workstation software (V3.5 ) and analysis was run on a quad core workstation using the Incell Developer Toolbox (V1.7). […]

Compound	activity change (PNC), negative = inhibition
CCOCc1nnc(NC(=O)CSc2ccc(C)cc2)s1	-89.8% (active)
COc1ccc(Nc2ncc(C(=O)N3CCN(c4ccccc4OC)CC3)c3ccccc23)cc1	37.3%
Cc1cccc2cc(CN(C(=O)c3cccs3)c3ccccc3)c(=O)[nH]c12	29.9%
CC(C)C(C)NC(=O)COc1ncnc2ccccc12 (stereo not given)	23%
COc1cc2c(cc1OC)C(Nc1ccc(S(N)(=O)=O)cc1)=NC(C)(C)C2	-18.6%
COCCNC(=O)C(c1ccc(C)o1)N(Cc1ccccc1)C(=O)Cn1nnc2ccccc21 (stereo not given)	-83.4% (active)
COc1ccc(OC)c(-c2c(=O)n(OCc3ccccc3Br)c3ccccc3[n+]2[O-])c1	-113% (active)
C[N+]1(CC(O)COc2ccccc2)CCN(C(=O)c2ccc([N+](=O)[O-])cc2)CC1 (stereo not given)	13%
COc1ccccc1Nc1nc(N)nc(CN(C)C2CCCCC2)n1	-29.7%
O=C1OC(OC(=O)c2ccccc2Br)C(N2CCOCC2)=C1Cl (stereo not given)	84.2%
CN(C)CCNC(=O)Nc1cccc(Cl)c1Cl	17.8%
O=C(CN1CCN(c2ccc(O)cc2)CC1)Nc1cc(S(=O)(=O)N2CCOCC2)ccc1Cl	32%
CONc1nc2nonc2nc1NOC	47%
CCCCN(CC)C(=O)c1ccc2c(c1)OCO2	21.9%
CC1CCN(c2ccc(S(=O)(=O)Nc3cc(C(=O)O)cc(C(=O)O)c3)cc2[N+](=O)[O-])CC1	-0.23%
CC(=O)Nc1ccc(S(=O)(=O)NCC(=O)OCc2cc(=O)oc3ccc4ccccc4c23)cc1	-24.6%
Cc1ccc2[nH]c(C(=O)O)c(NC(=O)c3ccccc3[N+](=O)[O-])c2c1	17.5%
COC(=O)C1=C(Nc2ccc(OC)cc2)C=C(C)C(C(=O)OC)C1c1ccc(C)cc1 (stereo not given)	-17.7%
c1ccc2cc(OCCN3CCCC3)ccc2c1	-15.5%
COC(=O)c1ccccc1NC(=O)CSc1ccccn1	6.08%
COCc1[nH]nc2c1C(C1C=CCCC1)C(C#N)=C(N)O2 (stereo not given)	-107% (active)
CCOC(=O)C(C)Sc1nc2ccccc2c(=O)n1CC1CCCCC1 (stereo not given)	0.699%

Compound	activity change (PNC), negative = inhibition
CCC1C=C(c2ccccc2)C=CN=C1N(CC)CC (stereo not given)	-9.28%
Brc1ccc(OCCn2ccnc2)cc1	-118% (active)
CC(=O)c1c(O)cc2n(c1=O)-c1ccc(Cl)cc1C2(C)C	-2.74%
Cc1ccc(CNC(=O)C2CC(c3ccccc3[N+](=O)[O-])=NO2)o1 (stereo not given)	-9.83%
CCOC(=O)C1CCN(c2ncnc3c2oc2ccc(Br)cc23)CC1	11.1%
NC(=O)CCC(NS(=O)(=O)c1ccc(Cl)cc1)C(=O)NCc1ccccc1Cl (stereo not given)	-7.93%
CCOc1cccc(-c2nnc3sc(COc4ccc(OC)cc4)nn23)c1	-29.7%
O=C(CCCOc1ccccc1)Nc1cccc(C(=O)O)c1	11.1%
Cc1ccc(-c2cc(C(=O)N/N=C/C=C/c3ccccc3)n[nH]2)o1	-21.8%
COc1ccccc1NC(=O)C1=C(C)Nc2ncnn2C1c1ccc(C)o1 (stereo not given)	-27.1%
Nc1cccc(-c2cc(-c3ccccc3)nc(-c3cccc(N)c3)n2)c1	-112% (active)
COc1cc(C(=O)Nc2oc(-c3ccccc3)c(-c3ccccc3)c2C#N)cc(OC)c1OC	-87.4% (active)
O=C(CSc1ncnc2scc(-c3ccccc3)c12)NCc1ccc2c(c1)OCO2	40.3%
O=C(O)CSCC(=O)Nc1cccc(C(F)(F)F)c1	-17.2%
COc1ccccc1C(=O)Nn1c(-c2cccs2)nc2ccccc2c1=O	-26.6%
CCOC(=O)c1cccnc1NC(=O)c1ccncc1	-1.7%
Cc1ccc(NC(=O)CCC(=O)N/N=C/c2ccco2)c(C)c1	-23.4%
COc1ccc(/C(C)=N/Nc2cc(C(F)(F)F)ccc2Cl)c(OC)c1	-13.2%
CC1(C)C(=O)Nc2ccccc2N1C(=O)COC(=O)Cn1cnc2ccccc2c1=O	-28.4%
C=CCn1c(SCC(=O)NC23CC4CC(CC(C4)C2)C3)nc(O)cc1=O	-100% (active)
CCc1ccc(N2CC(C(=O)NC3=NCCS3)CC2=O)cc1 (stereo not given)	10.4%
CC(=O)N/C(=C/c1ccc(Cl)cc1)C(=O)NCCc1c[nH]c2ccccc12	19.3%

Compound	activity change (PNC), negative = inhibition
Cc1cc(C)nc(SC2CCCCC2NS(=O)(=O)c2ccc(Cl)cc2)n1 (stereo not given)	-107% (active)
COC(=O)c1ccc2c(c1)S(=O)(=O)NC(=NCCCN1CCOCC1)S2	-119% (active)
Cc1cnc(C(=O)OCC(=O)Nc2ccc(Cl)cc2Cl)cn1	261%
O=[N+]([O-])c1cc(S(=O)(=O)N2CCCC2)ccc1NN=C1CCCC1	27.5%
CC1(C)CC(=O)C(N=Nc2ccc(S(=O)(=O)N3CCCCCC3)cc2)=C(O)C1	24.1%
O=C(NC1CC1)c1ccc2c(c1)NC(=O)c1ccccc1S2	14.7%
CC(=O)NC(Cc1ccccc1)C(=O)NC1CCN(c2ncccc2[N+](=O)[O-])CC1 (stereo not given)	23.2%
CC(NC(=S)Nc1ccc(S(N)(=O)=O)cc1)c1ccc2c(c1)OCO2 (stereo not given)	-20.3%
CC1CCN(C(=O)c2ccc(S(=O)(=O)Cc3cc(F)ccc3F)c([N+](=O)[O-])c2)CC1	25.9%
CCOC(=O)c1c(C)[nH]c2c1-c1ccccc1C(=O)C2=O	-124% (active)
Cc1ccc(N(C(=O)C(F)(F)F)C(C(=O)NC2CCCCC2)c2ccncc2)cc1C (stereo not given)	0.653%
COc1cccc(/C=N/NC(=O)c2cccc([N+](=O)[O-])c2)c1OS(=O)(=O)c1ccc(C)cc1	20.7%
CCCCOC(=O)Cn1c(=N)n(CCN(CC)CC)c2ccccc21	33.2%
Cc1noc(NS(=O)(=O)c2ccc(N/C=C/C(=O)c3ccccc3)cc2)c1C	34.4%
Cc1ccccc1-c1nnn(CC(=O)c2ccc(S(=O)(=O)N3CCCC3)cc2)n1	-100% (active)
COc1ccc(OCC(=O)N2CCOCC2)cc1	-29.5%
COc1ccc(N2C(=O)C(O)C2c2ccc(C)cc2)cc1 (stereo not given)	-29.1%
O=C1C2C3C=CC(C4CC34)C2C(=O)N1c1nccs1 (stereo not given)	23.7%
CC(=O)Nc1cccc(/C(C)=N/NC(=O)c2c(-c3ccccc3Cl)noc2C)c1	-109% (active)
COC(=O)Cc1csc(/N=C/c2c(O)n(-c3cccc(C(F)(F)F)c3)c(=O)c3ccccc23)n1	-11.4%
O=C(OCC(O)C(O)COC(=O)c1ccccc1)c1ccccc1 (stereo not given)	-83.5% (active)
